Data on 29 compounds can be found in PubChem BioAssay (NCATS).

Calls of active or inactive are those of the source. Calls follow the shape of the dose curve; as a rule, active = well fitted inhibition curve with a large enough effect; inconclusive = small, poorly fitted or top-dose-only effect; inactive = flat fitted curve, though single readings scatter.

Chain of DNA dC->dU-editing enzyme APOBEC-3G (Homo sapiens) (Q9HC16 whole entry, looked up): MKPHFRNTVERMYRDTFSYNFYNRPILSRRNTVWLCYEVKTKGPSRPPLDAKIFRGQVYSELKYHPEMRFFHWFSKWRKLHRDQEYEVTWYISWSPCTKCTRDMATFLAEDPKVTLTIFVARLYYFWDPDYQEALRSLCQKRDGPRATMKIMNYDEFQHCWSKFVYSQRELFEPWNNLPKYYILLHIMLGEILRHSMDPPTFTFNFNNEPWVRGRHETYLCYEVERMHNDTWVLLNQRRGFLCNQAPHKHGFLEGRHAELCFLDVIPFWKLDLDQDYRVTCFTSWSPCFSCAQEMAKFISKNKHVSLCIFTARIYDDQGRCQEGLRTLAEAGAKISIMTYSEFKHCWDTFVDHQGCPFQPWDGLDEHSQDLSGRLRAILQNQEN

This experiment has as its target DNA dC->dU-editing enzyme APOBEC-3G (Homo sapiens) (UniProt Q9HC16). The experiment is described as follows: qHTS for inhibitors of Vif-A3G interactions: Validation (AID 588379). To be noted: Vif-A3G protein interaction assay; series mostly up to 46.1 µM. The text has this:
The recent discovery and characterization of host restriction factors, which provide a potent defense to invading retroviruses, has provided new targets for antiviral drug development. APOBEC3G (A3G) and APOBEC3F (A3F) are potent cytidine deaminases that block HIV-1 replication; HIV-1 expresses the Vif protein, which counteracts A3G and A3F by binding to them and inducing their proteasomal degradation.
The Vif-A3G and Vif-A3F interactions provide two potential targets for development of small molecules which can interfere with the ability of Vif to degrade A3G or A3F. […] To identify inhibitors that can interfere with Vif mediated degradation of A3G and A3F, we have developed Hela cell lines that stably express A3G or A3F tagged with eYFP at the C-terminal end (A3G-eYFP or A3F-eYFP, respectively) and Vif. In the absence of an inhibitor, Vif induces degradation of A3G-eYFP and A3F-eYFP, and the cells are not fluorescent. In the presence of an inhibitor, it is expected that Vif will be unable to degrade A3G-eYFP and/or A3F-eYFP, resulting in an increase in yellow fluorescence. In this assays Vif A3G was screened against the Molecular Library Small Molecile Repository (MLSMR).
NIH Chemical Genomics Center [NCGC]
NIH Molecular Libraries Probe Centers Network [MLPCN]
Assay Submitter (PI): Vinay Pathak, National Cancer Institute
5 uL of 700 cells/well of A3G-YFP cells are dispensed into black, clear bottom plates. The plates are incubated overnight at 37 deg C. 23 nL of compounds are added by pintool. The plates are incubated overnight at 37 deg C and then read on the TTP Acumen (Ex 488/ Em 500-530).
A general note: Quantitative high-throughput screening tests each substance at several concentrations.
`CCN1CCC[C@H]1CNC(=O)c1c(O)c(Cl)cc(Cl)c1OC`: the compound was called inactive.
In the case of `N[C@@H](COP(=O)(O)O)C(=O)O`, the result was inactive.
As for `COc1cc(C(=O)OCCCN2CCCN(CCCOC(=O)c3cc(OC)c(OC)c(OC)c3)CC2)cc(OC)c1OC`, the compound was called inactive.
Under `CN(C)CC/C=C1\c2ccccc2COc2ccccc21` stands “inactive”; under `COc1ccc(CN(CCN(C)C)c2ccccn2)cc1`, “inactive”; under `FC(F)(F)c1ccccc1-n1ccnc1`, “inactive”.
As for `O=C1CC2(CCCC2)CC(=O)N1CCCCN1CCN(c2ncccn2)CC1`, the outcome was inactive.
Regarding `CN/C(=C\[N+](=O)[O-])NCCSCc1ccc(CN(C)C)o1`, the call was inactive.
With `CN1CCN(CC(=O)N2c3ccccc3C(=O)Nc3cccnc32)CC1`, the result was inactive.
Under `CCCCNc1c(C(=O)OCC)c(C)nc2c1cnn2CC` stands “inactive”.
Turning to `CCCOc1ccccc1-c1nc2n[nH]nc2c(=O)[nH]1`, the compound was called inactive.
In the case of `Cc1ccc(=O)n(-c2ccccc2)c1` it was “inactive”; in that of `CCN(CC)CCOCCOC(=O)C1(c2ccccc2)CCCC1`, “inactive”.
`CCCCCCCC/C=C\CCCCCCCC(=O)NCc1ccc(O)c(OC)c1`: the outcome was inactive.
Under `O=c1[nH]c(=O)n([C@H]2C[C@H](O)[C@@H](CO)O2)cc1Br` stands “inactive”; under `CN=C(NC#N)NCCSCc1nc[nH]c1C`, “inactive”; under `Cc1scc2c1N(C(=O)CN1CCN(C)CC1)c1ccccc1NC2=O`, “inactive”.
In the case of `CCn1nc(C(=O)O)c(=O)c2cc3c(cc21)OCO3`, the compound was classed as inactive.
On to `COc1ccc2c(c1OC)C(=O)O[C@@H]2[C@H]1c2c(cc3c(c2OC)OCO3)CCN1C`, for which the compound was classed as inactive.
Under `NC(N)=NC(=O)Cc1c(Cl)cccc1Cl` stands “inactive”.
In the case of `CN(C(=O)CCCOc1ccc2[nH]c(=O)ccc2c1)C1CCCCC1` it was “inactive”; in that of `c1cc(CN2CCCCC2)cc(OCCCNc2nc3ccccc3s2)c1`, “inactive”; in that of `c1cnc(N2CCN(Cc3ccc4c(c3)OCO4)CC2)nc1`, “inactive”.
Under `COc1cc(Cc2cnc(N)nc2N)cc(OC)c1OC` stands “inactive”.
Consider `CCCN1C[C@H](CSC)C[C@@H]2c3cccc4[nH]cc(c34)C[C@H]21`, for which the compound was classed as inactive.
Regarding `Brc1c(NC2=NCCN2)ccc2nccnc12`, the call was inactive.
For `CCOC(=O)c1cnc2c(cnn2CC)c1NN=C(C)C`, the outcome was inactive.
`COc1ccc([C@@H]2Sc3ccccc3N(CCN(C)C)C(=O)[C@@H]2OC(C)=O)cc1`: the compound was called inactive.
In the case of `CC1=NS(=O)(=O)c2cc(Cl)ccc2N1` it was “inactive”.
